Hits are enriched below; roughly 11% of the tested compounds scored in any of these assays.
OTUD3 block – blocks human OTUD3 ubiquitin-rhodamine cleavage | AID 1645858 | 47,000 compounds, 0.7% hits | inhibition, % at 25 µM | purified OTUD3, Ub-rhodamine fluorescence, 2 h
USP17 block – inhibitors of human USP17 deubiquitinase | A8MUK1 | purified USP17, Ub-rhodamine cleavage fluorescence, 3 h | inhibition, % at 50 µM | 47,000 compounds, 6.5% hits | AID 1645855
USP30 inh – human USP30 deubiquitinase inhibition; Q70CQ3; purified USP30, Ub-rhodamine cleavage fluorescence; inhibition, % at 25 µM; 47,000 compounds, 5.3% hits
USP28 block – blocks human USP28 ubiquitin-rhodamine cleavage. 47,000 compounds, 3% hits. AID 1645857. purified USP28, Ub-rhodamine cleavage fluorescence, 30 min. inhibition, % at 25 µM. Q96RU2
The depositor's hits bear a star. Rule as the data show it: active = inhibition above about 30%; inactive = the rest.

c1ccc(-n2nnc(-c3noc(-c4ccco4)n3)c2-c2ccncc2)cc1 was read as OTUD3 block 5, USP17 block 17, USP30 inh 18 and USP28 block 4.
Cc1cc(C(=O)COc2ncnc3sccc23)c(C)n1-c1ccc2c(c1)OCO2 was read as OTUD3 block -2 and USP17 block 57*.
For Cc1ccc(NC(=O)C2CCC(CNS(=O)(=O)c3ccc4c(c3)C(C)(C)C(=O)N4C)CC2)cc1C (configuration not stated) the results were OTUD3 block -15, USP17 block -9, USP30 inh -36 and USP28 block 13.
Screening COc1ccc(CNC(=O)Cn2ccc3ccn(C)c3c2=O)cc1 returned OTUD3 block -5, USP17 block 28, USP30 inh -7 and USP28 block -11.
Cc1c(C(=O)N2CCC(Cc3ccccc3)CC2)oc2c1C(=O)CCC2 was read as OTUD3 block 10, USP17 block 18, USP30 inh 33* and USP28 block 20.
`CSCc1cc(Oc2ccc(Cl)cc2)nc(-c2ccncc2)n1` gave OTUD3 block 16, USP17 block 29, USP30 inh 24 and USP28 block 24.
Screening COc1ccc(C(=O)NCc2csc3ccccc23)cc1 returned OTUD3 block 25, USP17 block 24, USP30 inh 64* and USP28 block 35*.
`CCN1CC2(CCCCN2C(=O)c2cc(C)on2)CC1=O` (configuration not stated) gave OTUD3 block -1, USP17 block -6, USP30 inh -21 and USP28 block -3.
For COc1cc(COc2ccc3c(C)c(CC(=O)N4CC[C@@]5(O)CCCC[C@H]5C4)c(=O)oc3c2C)cc(OC)c1OC the results were OTUD3 block 25, USP17 block 48*, USP30 inh 50* and USP28 block 10.
COc1ccc(/C=C2\CSc3sccc3C2=O)cc1 was read as OTUD3 block 11, USP17 block 20, USP30 inh 21 and USP28 block 50*.
For Cn1c(NC(=O)c2cccc(Br)c2)c(-c2ccc(Cl)cc2)c(=O)c2ccccc21 the results were OTUD3 block -8, USP17 block 41*, USP30 inh -37 and USP28 block -24.
CCOC(=O)c1ccc(NC(=O)c2ccc(S(=O)(=O)N3CCc4ccccc4C3)cc2)cc1 was read as OTUD3 block 9, USP17 block 33*, USP30 inh 50* and USP28 block 9.
Screening COc1ccc(-c2cc(C(=O)Nc3cccc(C#N)c3)nn2C2CCS(=O)(=O)C2)cc1 (configuration not stated) returned OTUD3 block 16, USP17 block 39*, USP30 inh 19 and USP28 block 18.
`O=S(=O)(Nc1nc(-c2ccco2)c(-c2ccco2)s1)c1ccc(F)cc1F` gave OTUD3 block -24, USP17 block -17, USP30 inh -421 and USP28 block -29.
For COc1ccc(CNCCC(c2ccccc2)c2ccc3c(c2)OCO3)cc1OC (configuration not stated) the results were OTUD3 block 10, USP17 block 2, USP30 inh 26 and USP28 block 14.
For Cc1ccc2nc(CN3CCCCC3c3nc4ccccc4s3)cc(=O)n2c1 (configuration not stated) the results were OTUD3 block -3, USP17 block 1, USP30 inh -39 and USP28 block -4.
For NC(=O)c1ccccc1OCC(=O)N1CCc2ccccc21 the results were OTUD3 block -7, USP17 block 62*, USP30 inh 76* and USP28 block 51*.
Screening CC1(C)C[C@@H](O)[C@]2(C)CC[C@]3(C)C(=CCC4[C@@]5(C)CC[C@H](O)[C@](C)(CO)[C@@H]5CC[C@]43C)[C@@H]2C1 (some centres not stated) returned OTUD3 block 2, USP17 block 53*, USP30 inh 43* and USP28 block 4.
O=C(Nc1ccc(S(=O)(=O)N2CCOCC2)cc1)c1oc(=O)c2ccccc2c1-c1ccccc1 was read as OTUD3 block -1, USP17 block 37*, USP30 inh 34* and USP28 block 0.
For CC(C)c1ccc(N2CCN(Cc3ccc(F)cc3)C2=O)cc1 the results were OTUD3 block 7, USP17 block 7, USP30 inh 3 and USP28 block 31*.
Screening COc1ccccc1C(=O)N1CCc2nc(-c3ccc(F)cc3)ncc2C1 returned OTUD3 block -6, USP17 block -4, USP30 inh -12 and USP28 block -3.
c1ccc(-c2nnn3c2nc(NCC2CCCO2)c2ccccc23)cc1 (configuration not stated) was read as OTUD3 block -16, USP17 block -18, USP30 inh -22 and USP28 block -18.
CC(=O)c1ccccc1NC(=O)Cc1ccc(-c2ccccc2)cc1 was read as OTUD3 block -65, USP17 block -12, USP30 inh -274 and USP28 block -12.
